According to PubChem BioAssay (NCI):
The panel holds about 79,000 compounds, 15% with a hit somewhere; the sample as a whole holds those more often. Activity calls are given as the source filed them. Cut-off read from the data, not from the text of the source: active = growth inhibition above about 70%; inactive = the rest.

Tests used:
[1] = NCI Yeast Anticancer Drug Screen. Data for the rad52 strain (AID 147);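 note: 0% = growth of vehicle-treated control cultures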; details: S. cerevisiae rad52 mutant growth inhibition, stronger effect = higher value
Summary of the method: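 Yeast strain carrying a DNA damage repair alteration was exposed to test compounds. Growth inhibition was measured relative to vehicle-treated controls.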

[2] = NCI Yeast Anticancer Drug Screen. Data for the wt1 strain (AID 149);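 note: 0% = growth of vehicle-treated wt1 cultures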; details: S. cerevisiae wt1 strain (SPY 50644) growth inhibition, stronger effect = higher value
Summary of the method: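 Yeast wt1 strain exposed to compounds; growth inhibition measured relative to vehicle-treated controls.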

[3] = NCI Yeast Anticancer Drug Screen. Data for the rad50EPP+ strain (AID 151);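 note: 0% = growth of vehicle-treated control cultures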; details: S. cerevisiae rad50 mutant strain, stronger effect = higher value
Summary of the method: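 Yeast strain carrying rad50 alteration (rad50EPP+) exposed to compounds; growth inhibition measured relative to vehicle-treated controls.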

[4] = NCI Yeast Anticancer Drug Screen. Data for the rad50 strain (AID 155);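 note: 0% = growth of vehicle-only cultures of the same strain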; details: S. cerevisiae rad50 strain growth inhibition, stronger effect = higher value
Summary of the method: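 Yeast carrying a defined DNA repair defect were exposed to test compounds, and growth was compared with vehicle-treated controls to give percent inhibition.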

[5] = NCI Yeast Anticancer Drug Screen. Data for the mec2-1 strain (AID 157); details: S. cerevisiae mec2-1 strain, stronger effect = higher value
Summary of the method: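 mec2-1 yeast strain, carrying an alteration in DNA damage repair or cell cycle control, was exposed to compounds; growth inhibition was measured relative to vehicle-treated controls.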

[6] = NCI Yeast Anticancer Drug Screen. Data for the rad14 strain (AID 159);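 note: 0% = growth of vehicle-treated control cultures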; details: S. cerevisiae rad14 strain growth inhibition, stronger effect = higher value
Summary of the method: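 Yeast cells carrying a defined DNA-repair defect were exposed to compounds, and growth inhibition was calculated relative to vehicle-treated control cultures.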

[7] = NCI Yeast Anticancer Drug Screen. Data for the sgs1 mgt1 strain (AID 161);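 note: 0% = growth of cultures given vehicle only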; details: S. cerevisiae sgs1 mgt1 strain, stronger effect = higher value
Summary of the method: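 This yeast growth screen uses a strain with defined DNA-repair lesions; compound-treated growth is compared with vehicle-treated growth.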

[8] = NCI Yeast Anticancer Drug Screen. Data for the CLN2oe strain (AID 163);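 note: 0% = growth of vehicle-only control cultures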; details: S. cerevisiae CLN2oe strain, stronger effect = higher value
Summary of the method: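 Yeast cells carrying a defined cell-cycle control alteration were exposed to test compounds. Growth inhibition was scored against vehicle-treated control cultures.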

[9] = NCI Yeast Anticancer Drug Screen. Data for the cln2 rad14 strain (AID 165);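 note: 0% = growth equal to vehicle treated cultures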; details: S. cerevisiae cln2 rad14 strain, stronger effect = higher value
Summary of the method: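 Yeast carrying cln2 and rad14 alterations (cell cycle control and DNA damage repair) were exposed to compounds. Growth inhibition was measured against vehicle-treated controls.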

[10] = NCI Yeast Anticancer Drug Screen. Data for the bub3 strain (AID 167); details: S. cerevisiae bub3 mutant strain, stronger effect = higher value
Summary of the method: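 Compounds were applied to a genetically altered yeast strain carrying a cell-cycle control defect. Growth inhibition was scored against vehicle-treated controls.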

[11] = NCI Yeast Anticancer Drug Screen. Data for the wt2 strain (AID 169);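 note: 0% = growth of vehicle-treated yeast cultures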; details: S. cerevisiae wt2 strain growth inhibition, stronger effect = higher value
Summary of the method: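 Yeast cells were exposed to test compounds, and growth inhibition was measured relative to vehicle-treated controls.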

[12] = NCI Yeast Anticancer Drug Screen. Data for the mlh1 strain (AID 171);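 note: 0% = growth of vehicle-treated control cultures of the same strain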; details: S. cerevisiae mlh1 strain growth inhibition, stronger effect = higher value
Summary of the method: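 Yeast carrying a defined genetic alteration in DNA damage repair or cell cycle control were exposed to test compounds. Growth inhibition was measured relative to vehicle-treated controls.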

[13] = NCI Yeast Anticancer Drug Screen. Data for the sgs1 strain (AID 173);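 note: 0% = growth of vehicle-only control cultures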; details: S. cerevisiae sgs1 mutant, stronger effect = higher value
Summary of the method: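 Yeast mutant strains carrying defined defects in DNA damage repair or cell cycle control were exposed to test compounds. Growth inhibition was scored against vehicle-treated controls.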

[14] = NCI Yeast Anticancer Drug Screen. Data for the mlh1 rad18 strain (AID 175); details: S. cerevisiae mlh1 rad18 strain growth inhibition, stronger effect = higher value
Summary of the method: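 Growth inhibition of the yeast strain was measured after compound exposure and expressed relative to vehicle-treated controls. The strain carries defined defects in DNA damage repair.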

[15] = NCI Yeast Anticancer Drug Screen. Data for the rad18 strain (AID 177); details: S. cerevisiae rad18 mutant growth inhibition, stronger effect = higher value
Summary of the method: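 Yeast carrying a defined DNA damage repair alteration were exposed to compounds. Growth inhibition was expressed relative to vehicle-treated controls.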

[16] = at 5.0 µM (retest, dose inferred, filed as 0.5)
[17] = at 50.0 µM (retest, dose inferred, filed as 5.0)

Measured: growth inhibition

CN[C@@H]1C[C@H]2O[C@@](C)([C@@H]1OC)n1c3ccccc3c3c4c(c5c6ccccc6n2c5c31)C(=O)N[C@@H]4O
active: [10]; [17] 83% | [10]; at 50.0 µM 74.5% | [10]; at 100.0 µM 74%
inactive: [1]; at 1.2 µM 11% | [1]; at 3.7 µM 35% | [1]; at 11.0 µM 22% | [1]; at 33.0 µM 24% | [1]; at 100.0 µM 38% | [2]; at 1.2 µM -24% | [2]; at 3.7 µM 16% | [2]; at 11.0 µM 15% | [2]; at 33.0 µM 7% | [2]; at 100.0 µM 8% | [3]; at 1.2 µM -23% | [3]; at 3.7 µM -18% | [3]; at 11.0 µM -9% | [3]; at 33.0 µM -11% | [3]; at 100.0 µM 21% | [4]; at 1.2 µM -34% | [4]; at 3.7 µM -41% | [4]; [16] -17% | [4]; at 11.0 µM -23% | [4]; at 33.0 µM -33% | [4]; [17] 6% | [4]; at 50.0 µM 50.4% | [4]; at 100.0 µM 2% | [5]; at 1.2 µM -53% | [5]; at 3.7 µM -44% | [5]; [16] -9% | [5]; at 11.0 µM -36% | [5]; at 33.0 µM -9% | [5]; [17] 30% | [5]; at 50.0 µM 35% | [5]; at 100.0 µM 19% | [6]; at 1.2 µM -31% | [6]; at 3.7 µM -34% | [6]; at 11.0 µM -31% | [6]; at 33.0 µM -9% | [6]; at 100.0 µM 67% | [7]; [16] -1% | [7]; [17] 24% | [7]; at 50.0 µM 16.4% | [8]; at 1.2 µM -8% | [8]; at 3.7 µM -8% | [8]; at 11.0 µM 5% | [8]; at 33.0 µM 12% | [8]; at 100.0 µM 20% | [9]; [16] 13% | [9]; [17] 38% | [9]; at 50.0 µM 22.4% | [10]; at 1.2 µM -11% | [10]; at 3.7 µM -10% | [10]; [16] 30% | [10]; at 11.0 µM 13% | [10]; at 33.0 µM 32% | [11]; at 1.2 µM -36% | [11]; at 3.7 µM -16% | [11]; at 11.0 µM 15% | [11]; at 33.0 µM -21% | [11]; at 100.0 µM 21% | [12]; at 1.2 µM -20% | [12]; at 3.7 µM -12% | [12]; at 11.0 µM -16% | [12]; at 33.0 µM 0% | [12]; at 100.0 µM -7% | [13]; at 1.2 µM -1% | [13]; at 3.7 µM -5% | [13]; at 11.0 µM 1% | [13]; at 33.0 µM 8% | [13]; at 100.0 µM 43% | [14]; [16] 2% | [14]; [17] 31% | [14]; at 50.0 µM 25.7% | [15]; at 1.2 µM -8% | [15]; at 3.7 µM -7% | [15]; at 11.0 µM -3% | [15]; at 33.0 µM 10% | [15]; at 100.0 µM 25%

CCC(=O)N(c1ccccc1)C(C)CN1CCC(O)(c2cccc(C(F)(F)F)c2)CC1 (stereo unspecified)
inactive: [1]; at 1.2 µM 0% | [1]; at 3.7 µM 4% | [1]; at 11.0 µM 13% | [1]; at 33.0 µM 27% | [2]; at 1.2 µM 2% | [2]; at 3.7 µM 6% | [2]; at 11.0 µM 11% | [2]; at 33.0 µM 22% | [2]; at 100.0 µM 46% | [3]; at 1.2 µM -3% | [3]; at 3.7 µM -3% | [3]; at 11.0 µM -1% | [3]; at 33.0 µM -2% | [3]; at 100.0 µM -1% | [4]; at 1.2 µM -2% | [4]; at 3.7 µM -7% | [4]; [16] 21% | [4]; at 11.0 µM 3% | [4]; at 33.0 µM 26% | [4]; [17] 4% | [4]; at 50.0 µM 62.3% | [5]; at 1.2 µM 0% | [5]; at 3.7 µM 7% | [5]; [16] -2% | [5]; at 11.0 µM 17% | [5]; at 33.0 µM 23% | [5]; [17] 10% | [5]; at 50.0 µM 10.2% | [5]; at 100.0 µM 57% | [6]; at 1.2 µM 6% | [6]; at 3.7 µM 18% | [6]; at 11.0 µM 48% | [6]; at 33.0 µM 68% | [7]; [16] -4% | [7]; [17] 41% | [7]; at 50.0 µM 68.2% | [8]; at 1.2 µM 2% | [8]; at 3.7 µM 1% | [8]; at 11.0 µM 13% | [8]; at 33.0 µM 41% | [9]; [16] 7% | [9]; [17] 43% | [9]; at 50.0 µM 18.6% | [10]; at 1.2 µM 1% | [10]; at 3.7 µM 3% | [10]; [16] 4% | [10]; at 11.0 µM 17% | [10]; at 33.0 µM 49% | [10]; [17] 51% | [10]; at 50.0 µM 65.2% | [11]; at 1.2 µM 0% | [11]; at 3.7 µM 5% | [11]; at 11.0 µM 16% | [11]; at 33.0 µM 44% | [12]; at 1.2 µM 2% | [12]; at 3.7 µM 6% | [12]; at 11.0 µM 17% | [12]; at 33.0 µM 44% | [13]; at 1.2 µM 2% | [13]; at 3.7 µM 10% | [13]; at 11.0 µM 20% | [13]; at 33.0 µM 60% | [14]; [16] -3% | [14]; [17] 37% | [14]; at 50.0 µM 38.9% | [15]; at 1.2 µM 3% | [15]; at 3.7 µM 9% | [15]; at 11.0 µM 25% | [15]; at 33.0 µM 31% | [15]; at 100.0 µM 69%
active: [1]; at 100.0 µM 83% | [4]; at 100.0 µM 76% | [6]; at 100.0 µM 97% | [8]; at 100.0 µM 73% | [10]; at 100.0 µM 89% | [11]; at 100.0 µM 96% | [12]; at 100.0 µM 91% | [13]; at 100.0 µM 94%
